# Data published in PubChem BioAssay AID2685 (National Center for Advancing Translational Sciences (NCATS), 2010).
# Screen size: about 320,000 compounds; about 2,100 (0.66%) were called active. About 53% were inconclusive and are not listed. Calls follow the shape of the dose curve; as a rule, active = well fitted inhibition curve with a large enough effect in the signal ratio, with a control signal flat (not every such curve was filed as active); inconclusive = small, poorly fitted or top-dose-only effect, or effect the other way, or a change in a side signal; inactive = flat fitted curve, though single readings scatter; the % refers to the signal ratio. This excerpt belongs to a sample that is enriched for actives.
# Assay: qHTS Assay for Lipid Storage Modulators in Drosophila S3 Cells;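 as to cell number change: cells counted by Cell Tracker Red CMTPX staining in the red channel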
# Conditions: BODIPY lipid droplet fluorescence, 18-24 h, cells fed with added oleic acid; cell number change: measured here: cell count max response; series mostly up to 46.1 µM
# Method in brief: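 Drosophila S3 cells loaded with oleic acid (400 uM, as added) and compounds at several concentrations; lipid droplets imaged by 488-nm laser-scanning cytometry, 500–530 nm intensity and object ratio to cell channel. Percent activity normalized to 20 uM Triacsin C.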
# Potency is read from the fitted curve at half-maximal effect.
SMILES,Potency,cell number change [%]
Cc1ccc(NC(=O)CCNS(=O)(=O)c2ccc3[nH]c(=O)oc3c2)c(Cl)c1,inactive,-2.47
Clc1ccc(OCCCc2nc(-c3cccnc3)no2)c(Cl)c1,14.6 µM (active),-29.5
CCCCCn1c(=O)[nH]c2cc(C(=O)N3CCN(C(=O)OCC)CC3)ccc2c1=O,3.66 µM (active),–
O=C(Nc1ccc(F)cc1)c1ccc(CN2CCc3ccccc3C2)cc1,5.17 µM (active),-4.53
CCC(CC)NC(=O)COC(=O)c1ccc2c(c1)C(=O)N(Cc1ccco1)C2=O,inactive,-0.427
Cc1ccc(CSCCNC(=O)CSCc2ccc([N+](=O)[O-])cc2)cc1,inactive,–
Cc1ccc(C(=O)NCC(=O)OCC(=O)Nc2ccc(Cl)cn2)cc1,3.66 µM (active),-28.4
COc1ccc(CC(=O)Nc2ccccc2C(=O)NCCc2ccccc2)cc1,inactive,7.51
O=C(Nc1cccc2ncccc12)c1ccc(-c2ccc(Br)cc2)o1,inactive,-12.1
CCOC(=O)C1Cc2ccccc2C(=O)O1 (stereo not drawn),inactive,3.62
COc1ccc(S(=O)(=O)N2CCN(c3nc4ccccc4nc3-n3nc(C)cc3C)CC2)cc1,inactive,-0.676
CCC(Sc1nnc(C)s1)C(=O)Nc1nccs1 (stereo not drawn),inactive,-15.3
Cc1ccc(C(=O)Nc2ccc(C(=O)N/N=C/c3cccnc3)cc2)cc1,inactive,17.5
O=S(=O)(c1cccs1)N1CCC(Cc2ccccc2)CC1,inactive,-12
CC(=O)C1=C(Nc2ccccc2)CC(C)(O)C(C(C)=O)C1c1ccccc1 (stereo not drawn),inactive,6.32
CCCCn1c(N)c(N(CC)C(=O)c2ccc([N+](=O)[O-])c(C)c2)c(=O)[nH]c1=O,inactive,6.41
CCCOC(=O)c1ccc(OCC(O)CN2CCN(C(=O)c3ccccc3)CC2)cc1 (stereo not drawn),inactive,0.922
CCCn1c(NC(=O)c2ccc([N+](=O)[O-])o2)nc2ccccc21,6.51 µM (active),-9.34
COc1cccc(C(=O)NCCS(=O)(=O)N2CC(C)CC(C)C2)c1 (stereo not drawn),inactive,28.7
Cc1ccc2nc(SCC(=O)N3CCOCC3)[nH]c2c1,inactive,-6.28
CC(=Nc1ccccc1O)c1sc2ccccc2c1O,25.9 µM (active),-13.3
CCCC1(C(=O)OCC)NC(c2ccc(N(C)C)cc2)C2C(=O)N(c3ccc4c(c3)OCCO4)C(=O)C21 (stereo not drawn),inactive,7.42
COC(=O)C1=C(C)NC2=C(C(=O)c3ccccc32)C1c1cccc(OC)c1 (stereo not drawn),inactive,-11.6
CSc1ccc(/C=C/C(=O)c2ccc(NC(C)=O)cc2)cc1,inactive,–
CCCOc1ccc(N2C(=O)CC(N3CCN(c4ccccc4F)CC3)C2=O)cc1 (stereo not drawn),inactive,-7.57

SMILES,Potency,cell number change [%]
COc1ccc(CNC(=O)CN(C)S(=O)(=O)c2ccc(Cl)cc2)cc1,inactive,-9.55
O=C1c2ccccc2NC(c2cccc([N+](=O)[O-])c2)N1O (stereo not drawn),inactive,5.94
COCCn1c(SCC(=O)NC(C)c2ccc(F)cc2)nc2ccccc21 (stereo not drawn),inactive,25.2
Cc1cccc(NC(=O)CCN2CCCCC2)c1,inactive,8.73
CCOc1ccc(-c2ccc(NS(=O)(=O)c3ccc([N+](=O)[O-])cc3)cc2)nn1,inactive,0.33
O=C(CSc1nc2c(c(=O)n1-c1ccc(F)cc1)SCC2)N1CCCC1,inactive,-5.69
CC1CC(C)CN(S(=O)(=O)c2ccc(NC(=O)CN3C(=O)NC(C)(c4ccccc4)C3=O)cc2)C1 (stereo not drawn),inactive,3.59
COc1ccc(N(CC(=O)NC2CCCC2)C(=O)Cn2nnc(-c3ccc(F)cc3)n2)cc1,inactive,7.89
OCC1(CCc2ccccc2)CCN(Cc2ccccc2Cl)CC1,inactive,4.39
CCOC(=O)C1CCCN(CCC(C)c2ccccc2)C1 (stereo not drawn),inactive,2.31
O=C1Nc2c(c(=O)[nH]c(=O)n2-c2ccccc2)C(C(F)(F)F)(C(F)(F)F)N1,25.9 µM (active),-18.7
O=C(CCN1CCN(CCO)CC1)Nc1ccc(Br)cc1,inactive,0.964
CCc1ccc(-c2cc(C)no2)cc1S(=O)(=O)NCCc1ccccc1,inactive,13.1
O=C(Nc1c2c(nn1-c1ccccc1)CS(=O)C2)c1ccco1 (stereo not drawn),inactive,-4.99
O=C(CSc1nnc(-c2ccccc2F)o1)N1CCCC1,23.1 µM (active),22.6
COc1ccc(C(C)NC(=O)C2C(=O)NC3(C)CC2c2ccccc2O3)cc1 (stereo not drawn),inactive,-6.03
O=C(Nc1ccncc1)c1sc2ccccc2c1Cl,inactive,17.8
CC1CCN(Cc2nnnn2-c2ccc(Cl)cc2)CC1,13 µM (active),-6.07
COc1ccc(C2C(C(=O)c3ccc(C)o3)=C(O)C(=O)N2Cc2cccnc2)cc1OC (stereo not drawn),0.13 µM (active),1.8
CN1CCN(C(c2ccccn2)c2cc(Cl)c3cccnc3c2O)CC1 (stereo not drawn),inactive,–
Cc1cc(Nc2c(C)n(C)n(-c3ccccc3)c2=O)c2ccccc2n1,inactive,-23.8
OCCCNc1cc(-c2ccnc(Nc3cccc(Cl)c3)n2)ccn1,6.51 µM (active),-20.1
CCOC(=O)C1CCN(C(=O)CCCn2nc(CC)n3c(cc4occc43)c2=O)CC1,inactive,-12.6
CC(C)CNC(=O)NC(=O)CSc1nc2ccccc2n1CC(C)C,inactive,–
